{"source": "PubChem BioAssay (NCATS)", "note": "Inconclusive results are not listed. The source made the active and inactive calls. Calls come from the whole dose curve; as a rule, active = well fitted activation curve with a large enough effect; inconclusive = small, poorly fitted or top-dose-only effect; inactive = flat fitted curve, though single readings scatter. Where a SMILES comes first, the peptide text is derived from it. The star is where a group is joined. Cbz = O=C(OCc1ccccc1)*; CH2F = FC*"}
{"assay": "Primary redox qHTS assay for identification of artifact compounds. (AID 1845223)", "conditions": "Amplex Red/HRP redox cycling with DTT, fluorescence; series mostly up to 53.8 µM; redox activity (% of DA3003): at the top concentration", "from_the_text": "PI: Alexander Tropsha Ph.D.\nUNC Eshelman School of Pharmacy\nUniversity of North Carolina, Chapel Hill, North Carolina\nHits from high-throughput screening (HTS) of chemical libraries are often false positives due to their interference with the assay detection technology. In response to this problem, we generated the largest publicly available library of chemical liabilities and developed a free webtool to predict HTS artifacts, both of which are described herein. More specifically, we generated, curated, and integrated HTS datasets for thiol reactivity, redox activity, and luciferase (firefly and nano) activity. Using these curated datasets, we developed and validated several Quantitative Structure-Interference Relationship (QSIR) models to predict nuisance behavior. […] These models were employed for virtual profiling of the National Center for Advancing Translational Science's (NCATS) in-house library, and 256 compounds for each assay were selected for the experimental validation of nuisance behavior. The BA for these external predictions ranged from 58 to 78% for compounds within the applicability domains of the models. […] The models developed in this study, along with aggregation models previously developed by our group (SCAM Detective) were implemented in \"Liability Predictor,\" an online tool which may be used as part of chemical library design or for triaging HTS hits. Both the models and the curated datasets are publicly available at https://liability.mml.unc.edu/.\nSEQUENCE No. (e.g., 1, 2, 3, etc.); […] (e.g., Cells, Incubation, Reagent, etc.); VALUE; DESCRIPTION.\n1; Reagent; 3 uL; Amplex Red and HRP mixture.\n2; Compounds and control; 16 nL; Kalypsis pin tool (Wako USA) equipped with a 1536-well pin head. […]\n6; Detection; Fluorescence, ViewLux microplate reader, 525 nm excitation, 598 nm emission.\nNOTES (numbers refer to Sequence numbers above)\n1. 3 uL of a mixture containing Amplex Red (25 uM final concentration) and horseradish peroxidase (HRP; 250 mU/mL final concentration) in assay buffer (HBSS) was dispensed into all wells of a 1536-well assay plate (solid-bottom black plate; Greiner Bio One, Monroe, NC).\n2. A Wako Pin-tool (Wako Automation, Richmond, VA) was used to transfer 16 nL of compounds (consisting of 7-plates in qHTS format, final concentration range 18.3 nM to 114 uM) or control DA3003 (final concentration range 1.22 nM to 40 uM).\n3. 15 min. incubation at room temperature protected from light.\n4. 1 uL of DTT (prepared fresh; final concentration 250 uM) was dispensed for a final assay volume of 4 uL.\n5. Plates were centrifuged (121xg, 15 seconds) and incubated for 30 minutes at room temperature protected from light.\n6. Samples were read for fluorescence (Ex/Em = 525(20)/598(25) nm) on a ViewLux CCD imager (PerkinElmer). Data were normalized to DMSO (0% activity) and DA3003 (10 uM final concentration; 100% activity) and the resulting percent inhibition data were fitted to a 4-parameter Hill equation using NCATS in-house software."}
{"smiles": "Fc1ccc(-c2c3cccc(C(F)(F)F)c3nn2Cc2ccc(F)cc2Cl)cc1", "redox activity (% of DA3003)": "-4.06% (inactive)"}
{"smiles": "O=C(O)c1ccnc(-c2cc(C(=O)NCCc3ccccc3)ccn2)c1", "redox activity (% of DA3003)": "1.94% (inactive)"}
{"smiles": "OC[C@H]1O[C@@H](OCCc2ccccc2)[C@H](O[C@@H]2OC[C@@H](O)[C@H](O)[C@H]2O)[C@@H](O)[C@@H]1O", "redox activity (% of DA3003)": "-4.01% [at 25.6 µM] (inactive)"}
{"smiles": "Cc1c(C)c(NCC(=O)N(C)C2CCN(Cc3ccc(C(N)=O)cc3)CC2)c(C)c(C)c1N", "redox activity (% of DA3003)": "-0.361% (inactive)"}
{"smiles": "OC[C@@]1(O)CO[C@H](OC[C@H]2O[C@@H](OCCc3ccccc3)[C@H](O)[C@@H](O)[C@@H]2O)[C@@H]1O", "redox activity (% of DA3003)": "-0.884% [at 25.6 µM] (inactive)"}
{"smiles": "CC1CC(=O)[C@]2(O)C(C(=O)OCCc3ccc(O)cc3)=CO[C@@H](O[C@@H]3O[C@H](CO)[C@@H](O)[C@H](O)[C@H]3O)[C@H]12", "note": "(stereo not given in full)", "redox activity (% of DA3003)": "-1.16% [at 25.6 µM] (inactive)"}
{"smiles": "Cc1occc1C(=O)n1ccnc1", "redox activity (% of DA3003)": "-1.41% (inactive)"}
{"smiles": "C[C@@]1(O)[C@H](O)[C@@H](CO)O[C@H]1n1cnc2c(=O)[nH]c(N)nc21", "redox activity (% of DA3003)": "-3.81% (inactive)"}
{"smiles": "C=C1CC[C@@H]2[C@](C)(CO)[C@H](O[C@@H]3O[C@H](CO)[C@@H](O)[C@H](O)[C@H]3O)CC[C@@]2(C)[C@@H]1C/C=C1/C(=O)OC[C@H]1O", "redox activity (% of DA3003)": "-2.76% [at 25.6 µM] (inactive)"}
{"smiles": "C[C@H]1CC(=O)C2=C(C1)C(O)C(O)[C@@]1(O)[C@H]2C(=O)c2cccc(O)c2[C@@H]1O", "note": "(stereo not given in full)", "redox activity (% of DA3003)": "-10.6% (inactive)"}
{"smiles": "COC(=O)CC[C@H](NC(=O)[C@H](CC(C)C)NC(=O)OCc1ccccc1)C(=O)N[C@@H](Cc1cnc[nH]1)C(=O)N[C@@H](CC(=O)OC)C(=O)CF", "note": "(Cbz-LE(OMe)HD(OMe)-CH2F)", "redox activity (% of DA3003)": "-3.22% [at 11.5 µM] (inactive)"}
{"smiles": "COC(=O)[C@]1(C)CCC[C@@]2(C)[C@@H]3CC[C@@H]4C[C@@]3(CC[C@@H]21)C[C@H]4C(=O)O", "redox activity (% of DA3003)": "-4.65% (inactive)"}
{"smiles": "CC1=CC(=O)CC(C)(C)[C@@]1(O)/C=C/C(C)O[C@@H]1O[C@H](CO)[C@@H](O)[C@H](O)[C@H]1O", "note": "(stereo not given in full)", "redox activity (% of DA3003)": "-17.7% [at 25.6 µM] (inactive)"}
{"smiles": "O=C(OCC1=CC(Cl)C(O)C(OC(=O)c2ccccc2)C1O)c1ccccc1", "note": "(stereo not given)", "redox activity (% of DA3003)": "4.21% [at 25.6 µM] (inactive)"}
{"smiles": "CC1=CCC2C(C)(C)CCCC2(C)C1CC12OC1C(O)C(CO)=CC2O", "note": "(stereo not given)", "redox activity (% of DA3003)": "0.487% (inactive)"}
{"smiles": "CC(=O)N[C@H](Cc1c[nH]c2ccccc12)C(=O)OCc1cc(C(F)(F)F)cc(C(F)(F)F)c1", "redox activity (% of DA3003)": "0.432% (inactive)"}
{"smiles": "CC(=O)/C=C/C1(O)C(C)=CC(=O)CC1(C)C", "note": "(stereo not given)", "redox activity (% of DA3003)": "-1.7% (inactive)"}
{"smiles": "CC(C)(C)NS(=O)(=O)c1ccc(-c2ccc3[nH]nc(N)c3c2)cc1", "redox activity (% of DA3003)": "-9.39% (inactive)"}
{"smiles": "C[C@@H]1O[C@@H](O[C@H]2[C@H](O[C@H]3[C@H](O[C@H]4CC[C@@]5(C)C(CC[C@]6(C)C5CC=C5[C@@H]7CC(C)(C)C[C@@H](O)[C@]7(C)CC[C@]56C)C4(C)C)O[C@H](C(=O)O)[C@@H](O)[C@@H]3O)O[C@H](C(=O)O)[C@H](O)[C@@H]2O)[C@H](O)[C@H](O)[C@H]1O", "note": "(stereo not given in full)", "redox activity (% of DA3003)": "11.1% [at 11.5 µM] (inactive)"}
{"smiles": "CC(C)NC(=O)c1ccc(C#Cc2ccncc2)cn1", "redox activity (% of DA3003)": "-6.17% (inactive)"}
{"smiles": "COC(=O)C[C@H]1C(C)(C)[C@H](OC(=O)C(C)C)C2CC3=C4CC(=O)O[C@@H](c5ccoc5)[C@]4(C)CCC3[C@@]1(C)C2=O", "note": "(stereo not given in full)", "redox activity (% of DA3003)": "-0.193% [at 25.6 µM] (inactive)"}
{"smiles": "CCOC(=O)c1ccc(NC2CCCCC2)c(N)c1", "redox activity (% of DA3003)": "-4.83% (inactive)"}
{"smiles": "COC(=O)c1c(CC=C(C)C)c(OC2OC(CO)C(O)C(O)C2O)c2ccccc2c1OC1OC(CO)C(O)C(O)C1O", "note": "(stereo not given)", "redox activity (% of DA3003)": "-16.8% [at 25.6 µM] (inactive)"}
{"smiles": "CC(O)C(O)/C=C/C=C/C(=O)O[C@@H]1C=C(C(=O)O)[C@](O)(CO)[C@@]2(C)CCCC(C)(C)[C@H]12", "note": "(stereo not given in full)", "redox activity (% of DA3003)": "8.96% [at 25.6 µM] (inactive)"}
{"smiles": "O=C(O)c1cccc(C(=O)CCC2OC(n3cnc4c(=O)[nH]cnc43)C(O)C2O)c1", "note": "(stereo not given)", "redox activity (% of DA3003)": "2.83% [at 25.6 µM] (inactive)"}
{"smiles": "CC1CCCCCCCc2cc(O)cc(O)c2C(=O)O1", "note": "(stereo not given)", "redox activity (% of DA3003)": "8.18% (inactive)"}
{"smiles": "NC1Nc2ccccc2C1(N)CC1NC(=O)C(Cc2ccccc2)NC(=O)C(Cc2ccccc2)NC1=O", "note": "(stereo not given)", "redox activity (% of DA3003)": "10.6% [at 25.6 µM] (inactive)"}
{"smiles": "CSCC1OC(n2cnc3c(N)ncnc32)C(O)C1O", "note": "(stereo not given)", "redox activity (% of DA3003)": "-11.3% (inactive)"}
{"smiles": "CC1(C)CC[C@]2(C(=O)OC3OC(CO)C(O)C(O)C3O)CC[C@]3(C)C(=CCC4[C@@]5(C)C[C@@H](O)[C@H](OC6OC(C(=O)O)C(O)C(O)C6O)C(C)(C)C5CC[C@]43C)[C@@H]2C1", "note": "(stereo not given in full)", "redox activity (% of DA3003)": "1.95% [at 11.5 µM] (inactive)"}
{"smiles": "CC(C)C(NC(=O)c1ccc(O)cc1)C(=O)N1CCCC1C(=O)Nc1c(O)cccc1C(=O)O", "note": "(stereo not given)", "redox activity (% of DA3003)": "-0.112% [at 25.6 µM] (inactive)"}
{"smiles": "NC(=O)c1ccc(F)c2c1C[C@@H](N(C1CCC1)C1CCC1)CO2", "redox activity (% of DA3003)": "1.18% (inactive)"}
{"smiles": "COc1ccc(/C=C/C(=O)N2CCCC2)cc1", "redox activity (% of DA3003)": "18.4% (inactive)"}
{"smiles": "CC1(C(=O)O)CCCC2(C)C3CCC4CC3(CCC12)CC4(O)CO", "note": "(stereo not given)", "redox activity (% of DA3003)": "-4.08% (inactive)"}
{"smiles": "C[C@]1(O)CC[C@@H]2C(C(=O)O)=CO[C@@H](O[C@@H]3O[C@H](CO)[C@@H](O)[C@H](O)[C@H]3O)[C@@H]21", "redox activity (% of DA3003)": "-15.8% (inactive)"}
{"smiles": "C[C@H]1CC[C@@]2(OC1)O[C@H]1CC3C4CC[C@H]5C[C@@H](O[C@@H]6O[C@H](CO)[C@H](O[C@@H]7O[C@H](CO)[C@@H](O)[C@H](O[C@@H]8OC[C@@H](O)[C@H](O)[C@H]8O)[C@H]7O[C@@H]7O[C@H](CO)[C@@H](O)[C@H](O)[C@H]7O)[C@H](O)[C@H]6O)[C@H](O)C[C@]5(C)C4=CC(=O)[C@]3(C)[C@H]1[C@@H]2C", "note": "(stereo not given in full)", "redox activity (% of DA3003)": "3.4% [at 11.5 µM] (inactive)"}
{"smiles": "C=C(C(=O)O)[C@@H]1CC[C@@]2(C)CC[C@@H](O)C(=C)C2C1", "note": "(stereo not given in full)", "redox activity (% of DA3003)": "0.878% (inactive)"}
{"smiles": "C=C1C(=O)O[C@@H]2CC(C)=C([C@@H](C)CCCOC(C)=O)[C@@H](O)[C@H]12", "redox activity (% of DA3003)": "-3.69% (inactive)"}
{"smiles": "C=C(C(=O)O)[C@@H]1CC[C@H](C)[C@@H]2CC(=O)C(C)=C2C1", "redox activity (% of DA3003)": "-7.14% (inactive)"}
{"smiles": "C[C@]12CCC[C@](C)(C(=O)O)C1[C@@H](O)[C@@H](O)C13CC(CCC12)C(CO)(O[C@@H]1O[C@H](CO)[C@@H](O)[C@H](O)[C@H]1O)C3", "note": "(stereo not given in full)", "redox activity (% of DA3003)": "-14.5% [at 25.6 µM] (inactive)"}
{"smiles": "COc1cn(-c2ccc(-n3cccn3)cc2F)nc(-c2ccnn2-c2ccccc2)c1=O", "redox activity (% of DA3003)": "-3.86% (inactive)"}
